Assay results taken from PubChem BioAssay AID2314 (National Center for Advancing Translational Sciences (NCATS), 2010).
About 37,000 (12%) of roughly 300,000 compounds were called active. For the sample, actives were picked, then their nearest neighbours and some compounds at random. Values without a mark were called inactive. Cut-off read from the data, not from the text of the source: active = max response mostly above about 13% (no sharp cut-off); inactive = mostly below about 14%.

assay: Cycloheximide Counterscreen for Small Molecule Inhibitors of Shiga Toxin; settings: cell reporter, cycloheximide protein synthesis inhibition counterscreen; hits give high values; note: read at 38.3 µM for the half of the compounds with a filed dose; 0% is about no effect

Row | Structure (SMILES) | max response
1 | CCCc1ccc(OCC(O)CN2CCN(C(=O)OCC)CC2)cc1 (stereo not given) | -3.42%
2 | C=CCSc1nsc(NC(=O)Nc2cccc(C(C)=O)c2)n1 | 15.7% (active)
3 | O=C1N=C2SCCN2/C1=C\c1c(Cl)cccc1Cl | 1.23%
4 | COc1cccc(CNC(=O)CCC2CCCN(Cc3ccc(OC(F)F)cc3)C2)c1 (stereo not given) | -2.71%
5 | CCOC(=O)c1cc2n(c1N)-c1ccccc1C2=O | 16.1% (active)
6 | Cc1ccccc1-n1cc(CNC(=O)CC2C(=O)NCCN2C/C=C/c2ccccc2)cn1 (stereo not given) | 0.457%
7 | Cc1cc(C)c2nc3nc(C)cc(C)c3c(N)c2c1 | 15.1% (active)
8 | Cc1ccccc1C(CC(=O)c1cccs1)C(C#N)C#N (stereo not given) | 58.6% (active)
9 | CCCN1C(=O)C(Cc2nc3ccccc3c(=O)n2-c2ccccc2)c2cc(C)ccc21 (stereo not given) | -6.23%
10 | NC(=O)Cn1c(=O)oc2ccccc21 | -2.47%
11 | COc1ccccc1CNC(=O)c1ccc(SC)cc1OC | 8.03%
12 | Cc1ccc(OCc2nc3ccccc3n2C)cc1 | 26.1% (active)
13 | Cc1ccc(S(=O)(=O)CC(=O)NC(C)c2ccccc2)cc1 (stereo not given) | -0.898%
14 | COc1ccc(C(=O)NC(C)c2nccs2)cc1OC1CCN(C(C)C)CC1 (stereo not given) | -0.856%
15 | COc1ccc(-c2cn(-c3ccc(C)cc3)c(=O)n2CC(=O)Nc2ccc(OC)c(OC)c2)cc1 | 12.3%
16 | COCCCNC(=O)Cc1ccc(-n2c(C)nc3cccnc32)cc1 | -1.61%
17 | O=S(=O)(c1cnccc1N1CCN(/N=C/c2ccc(Br)cc2)CC1)N1CCCCC1 | -0.626%
18 | CC(C)(C)NS(=O)(=O)c1ccc(NC(=O)NC2CCCCC2)cc1 | 9%
19 | c1ccc(-c2ccc3c(c2)NC(C2Nc4cc(-c5ccccc5)ccc4O2)O3)cc1 (stereo not given) | -0.428%
20 | CSc1c(SCc2ccccc2)cnn(Cc2ccccc2)c1=O | 5.89%

Row | Structure (SMILES) | max response
21 | Cc1nc2cc(NC(=O)NCc3ccccc3)ccc2o1 | 21.4% (active)
22 | CN(C)c1ccc(N/C=C/C(=O)C(F)(F)F)cc1 | 55.6% (active)
23 | O=C(Cc1cccs1)NCc1cccc(C(F)(F)F)c1 | 36.1% (active)
24 | COC(=O)CCSc1cc([N+](=O)[O-])cc2c1c(C1OCCS1)nn2-c1ccccc1 (stereo not given) | -3.43%
25 | O=C(NC1CCCC1)C(c1c(F)cccc1Cl)N(C(=O)c1csnn1)C1CC1 (stereo not given) | -1.83%
26 | Cc1ccc(N2CCN(C(=O)c3cccs3)CC2)c(C)c1 | 1.82%
27 | CCOCC(=O)Nc1sc2c(c1C(=O)OCC)CCCC2 | -2.31%
28 | CC(/C=C/c1ccccc1)=N\NC(=O)C1CC1(C)c1ccccc1 (stereo not given) | -2.65%
29 | O=C(CSc1nnc2c(n1)[nH]c1ccccc12)NC1CCCCC1 | -2.06%
30 | O=c1c2c(nc3nc[nH]n13)CCC2 | -2.72%
31 | CCOc1ccc(-n2c(SCC(=O)Nc3ccc(OC)cc3)nc3sc4c(c3c2=O)CCN(C)C4)cc1 | -3.77%
32 | O=C(Nc1ccccc1C(=O)N1CCCCCC1)c1ccccc1Cl | -3.34%
33 | O=S(=O)(Nc1cccc(Oc2ccc(Cl)cc2)n1)c1ccc(F)cc1 | -1.16%
34 | CC(C)(C)NCc1cc(Br)ccc1OC1CCCC1 | -4.63%
35 | CC(C)=CCCC(C)CN1CCC(n2nccc2NC(=O)c2ccccc2)CC1 (stereo not given) | -5.01%
36 | Cc1ccc2c(c1)c1ncn(Cc3ccc(F)cc3)c(=O)c1n2C | -2.24%
37 | C=C(C)C1CC=C(C)/C(=N\NC(=O)CNc2ccccc2OC)C1 (stereo not given) | -1.85%
38 | NC(=O)CC(NC(=O)Cc1ccc(Br)cc1)c1ccc(NC2CC3CCC2C3)c([N+](=O)[O-])c1 (stereo not given) | 8.14%
39 | O=C(CNC(=O)c1ccccc1)Oc1ccc([N+](=O)[O-])cc1 | 0.695%
40 | O=C(NC(c1ccccc1)c1ccccc1)N1CCN(CCO)CC1 | -1.21%

Row | Structure (SMILES) | max response
41 | CCOc1cc(N2CCOCC2)c(OCC)cc1NC(=O)c1ccc(C)s1 | -4.86%
42 | O=C(NC1CC1)C(Cc1ccccc1)NS(=O)(=O)c1ccccc1F (stereo not given) | -2.2%
43 | Cc1ccccc1C(=O)N1CCN(c2ccc(NC(=O)c3cccs3)cc2)CC1 | -1.82%
44 | COC(=O)c1c(NC(=O)CN(c2ccc(C)c(C)c2)S(C)(=O)=O)sc2c1CCCC2 | -3.45%
45 | CCN(CC(=O)NCc1ccco1)S(=O)(=O)c1ccc(F)cc1 | -3.33%
46 | COc1cc(N2CCCC2)c(OC)cc1/C=C(/C#N)c1cccc(Br)c1 | -3.93%
47 | O=[N+]([O-])c1cnc2ccc3ccccc3c2c1 | 8.23%
48 | Cc1cccc(-n2cnc(C(=O)NNC(=S)Nc3ccccc3)c2)n1 | -0.715%
49 | Cc1nonc1NC(=O)c1oc2ccccc2c1C | 35.8% (active)
50 | CC1=C(C)CC(C(=O)NNC(=O)c2ccccc2O)C(C(=O)O)C1 (stereo not given) | 15.2% (active)
51 | CCN(CC)c1ccc(C(=O)Nn2c(C)nc3ccccc3c2=O)cc1 | -2.07%
52 | O=C(CP(=O)(c1ccccc1)c1ccccc1)N1CCOCC1 | -5.81%
53 | CCn1c(SCc2cccc(C(=O)O)c2)nnc1-c1ccc(Cl)cc1 | -1.44%
54 | Cc1c(CN2CC[C@@H](N3CCN(c4ccccn4)CC3)[C@H](O)C2)[nH]c2ccc(F)cc12 | 1.28%
55 | CCOC(=O)C1(CCOc2ccccc2)CCN(C(=O)c2cncs2)CC1 | 1.41%
56 | CCN(CC(=O)Nc1ccccc1OC)C(=O)Cn1cnc2ccccc2c1=O | 1.69%
57 | Cc1cccn2cc(-c3cccc(S(=O)(=O)N4CCCCC4)c3)nc12 | 15.4% (active)
58 | O=C(Nc1ccc(F)cc1)c1cccnc1N1CCOCC1 | -3.65%
59 | COc1ccc(-n2c(SCC(=O)NCc3ccco3)nnc2-c2c[nH]c3ccccc23)cc1 | 1.31%
60 | O=C(CCl)NNc1nc(-c2ccccc2)c2cc(Cl)ccc2n1 | -5.34%
